Source: PubChem BioAssay (NCI)
Several values for one entry are separate records, joined by “and”; a condition that tells them apart may be missing. Equal entries are not always repeated. Compounds without any hit were thinned out: in the full panel of roughly 83,000, 20% have a hit.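 Method: cells in 96-well plates; compound added at one concentration; 48 h incubation; percent growth measured; values under 10 scored active.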 A number with no mark means an inactive call. Activity calls are given as the source filed them.

Tests used:
Assay in all cases: NCI-60 one-dose screen, 48 h (100 = growth as untreated, 0 = no growth, -100 = all killed)
Conditions in all cases: 10 µM unless noted
[1] = test system: SR leukemia
[2] = test system: RPMI-8226 leukemia
[3] = test system: OVCAR-8 ovarian
[4] = test system: OVCAR-5 ovarian
[5] = test system: OVCAR-4 ovarian
[6] = test system: SK-OV-3 ovarian
[7] = test system: IGROV1 ovarian
[8] = test system: OVCAR-3 ovarian
[9] = test system: HS 578T breast
[10] = test system: NCI/ADR-RES ovarian

SMILES	growth [1]	growth [2]	growth [3]	growth [4]	growth [5]	growth [6]	growth [7]	growth [8]	growth [9]	growth [10]
COc1ccc(NC(=O)Cn2c(/C=C/c3cccc(OC)c3)nc3ccccc3c2=O)cc1	77.6%	41.1%	10.4%	40%	-30.1% (active)	44.8%	37.7%	28.5%	9.48% (active)	35.4%
Nc1nc(-c2ccccc2)c(N=Nc2ccc(Cl)cc2Cl)s1	-33.6% (active)	7.32% (active)	12.1%	-61.9% (active)	-2.75% (active)	7.41% (active)	-29.7% (active)	-70.3% (active)	-28.2% (active)	-57% (active)
Cc1ccc(C(=O)Nc2cccc(C(=O)NC(=S)Nc3ccc(S(N)(=O)=O)cc3)c2)cc1	79.7%	82.2%	51.1%	91.5%	31.6%	77%	96.2%	78.8%	63.8%	84.8%
C=CC(=O)Nc1ccc(C(=O)/C=C/c2ccc(N(C)C)cc2)c(O)c1	2.78% (active)	6.01% (active)	-8.4% (active)	7.71% (active)	39%	11.7%	15.8%	-18.3% (active)	21.7%	15.3%
Cn1cc(-c2cc3nc(-c4c[nH]c5ccccc45)cc(N)n3n2)c2ccccc21	8.18% (active)	-21.9% (active)	-73.6% (active)	-39.4% (active)	-39.9% (active)	43.2%	-77.5% (active)	-76.3% (active)	-9.04% (active)	-37.8% (active)
COc1sc(/C=N/NC(=O)c2[nH]c3ccc(Br)cc3c2-c2ccccc2)cc1Cl	11.1%	12.7%	-30.4% (active)	-29.3% (active)	29.9%	12.1%	-41.1% (active)	4.74% (active)	7.66% (active)	-48.7% (active)
O=c1ccc(Cn2c(C(F)(F)F)cc3c(Cl)ncnc32)c[nH]1	-53.9% (active)	81.1%	0.681% (active)	126%	-2.63% (active)	119%	-67.4% (active)	-20% (active)	-14.4% (active)	61.3%
O=C(N/N=C/c1ccc(Cl)cc1)c1ccc(OCc2nc3ccc(Cl)cc3[nH]2)cc1	3.65% (active)	40.3%	-12.1% (active)	35.4%	-8.33% (active)	14.5%	15.4%	-20.3% (active)	25.2%	45.4%
COc1ccc(-c2cc(-c3cc(C(C)C)c(O)cc3C)nn2-c2ccc(S(N)(=O)=O)cc2)cc1	5.77% (active)	16.5%	24.5%	65.8%	64%	60.5%	85.8%	8.38% (active)	28.9%	-17.2% (active)
COC(=O)c1cc(C(=O)CBr)n2c1ccc1c3ccccc3ccc12	2.25% (active)	38.7%	31.3%	72.8%	101%	62%	33.5%	103%	61%	57.4%
O=C(c1cc2cc(OCCCN3CCC3)ccc2[nH]1)N1C[C@@H](CCl)c2c1cc(OCc1ccccc1)c1ccccc21	-9.25% (active)	-37.1% (active)	-37.6% (active)	-76.9% (active)	-57.7% (active)	-9.06% (active)	-53.8% (active)	-29.5% (active)	-8.06% (active)	-34.9% (active)
CC(C)(C)c1ccc(OCc2nc3ccccc3n2-c2cccc(N)c2)cc1	26.3% and 92.3%	48.3% and 110%	72.3% and 110%	85.7% and 111%	49.6% and 105%	103% and 107%	65.7% and 108%	53.1% and 128%	53.9% and 96.3%	50.2% and 101%
O=C(CSc1nc2ccccc2c(=O)[nH]1)NNC(=O)c1ccccc1Cl	113%	108%	100%	129%	99.6%	103%	128%	118%	97.1%	123%
CN(CCSSCCN1CCOCC1)C(=O)Oc1cc2c(c3ccccc13)[C@H](CCl)CN2C(=O)c1cc2cc(OCCCN3CCC3)ccc2[nH]1	-26.2% (active)	-28.5% (active)	-15.7% (active)	-36.7% (active)	-28.7% (active)	-27.7% (active)	-22.1% (active)	-46.7% (active)	-16.8% (active)	-30.4% (active)
C[C@@H]1[C@H]2C[C@@H](C[C@H]1NCc1nc3ccccc3n1C1CCCCCC1)C2(C)C	15.4%	27.6%	75.1%	85.9%	72.4%	90.4%	75.8%	64.5%	80.2%	25.9%
CCOc1ccccc1[C@H]1C(C(=O)c2ccc(Cl)cc2)C2(N[C@@H]1c1ccccc1)C(=O)Nc1ccc(Cl)cc12 (stereo not given in full)	-28.3% (active)	21.1%	45%	46.2%	22.5%	42.8%	22.2%	27%	49%	12.6%
CN(C)c1nc(NCCNS(=O)(=O)c2ccc(C3=Nc4c(N)nc(N)nc4NC(c4ccc(Cl)cc4)C3)cc2)nc(N2CCOCC2)n1 (stereo not given)	31.9%	21.4%	64.3%	82.7%	66.9%	75.9%	45%	65.5%	45.2%	85.7%
C=CCn1c(O)c(N=Nc2nc(-c3cc4ccccc4oc3=O)cs2)c2ccccc21	16.2%	106%	80.9%	18.6%	80.9%	112%	23.9%	49.3%	27.5%	91.6%
CCOC(=O)/C(F)=C/C1CC1C(c1ccccc1)c1ccccc1 (stereo not given)	63.3%	69.5%	105%	102%	87.3%	148%	90.8%	103%	81.3%	89.4%
CN(C)CCCNC(=S)Nc1ccc(/C=C/c2ccc(Cl)cc2)cc1	-1.02% (active)	3.25% (active)	-40.8% (active)	-99.6% (active)	-68.2% (active)	-56.9% (active)	-70.4% (active)	23.6%	11.7%	-43.6% (active)
N#C/C(=C1/C(=O)Nc2ccccc21)c1nnc(NC(=O)c2ccc(-n3c(=O)[nH]c4ccccc4c3=O)cc2)s1	17%	11.5%	40.2%	63.5%	31.2%	75.1%	38.7%	25.6%	55.6%	22.9%
O=C(Nc1ccc(F)cc1)Nc1nc2ccc([N+](=O)[O-])cc2s1	12.9%	-23.5% (active)	11.4%	24%	16.4%	-5.21% (active)	27.1%	22.6%	-8.39% (active)	6.37% (active)
OC1CCC(Cn2c(C(F)(F)F)cc3c(Cl)ncnc32)CC1 (stereo not given)	-58.9% (active)	84.9%	-4.04% (active)	94.6%	-19.9% (active)	57.7%	-85.7% (active)	-25.1% (active)	-35.7% (active)	51.8%
CCN1C(=O)N(CC)C2NNC(Sc3c(C(=O)O)c4ccccc4n(CC(C)C)c3=O)=NC21 (stereo not given)	11.1%	8.29% (active)	11.8%	24.2%	67%	40.6%	20%	4% (active)	-2.68% (active)	-27.6% (active)
O=C(N/N=C/c1c[nH]c2ccccc12)Nc1ccc(F)c(Cl)c1	19.3%	27.5%	50.2%	60.1%	52.8%	38.6%	42.7%	18.9%	58.8%	9.47% (active)
